LRH-1 inv ag – inverse agonists of human LRH-1 (NR5A2); actives 0.13% (n = 360,000); inhibition, % at 3.6 µM; HEK293T StAR-luciferase reporter, LRH-1 transfected, 24 h; O00482;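 active means inhibition above the mean inhibition of all tested compounds plus 3 SD, cut at about 73% in these data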;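 further: 0% = DMSO wells and 100% = reporter-only cells lacking LRH-1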
Gli-Sufu block – antagonists of Gli-Sufu signaling | Sufu-KO-LIGHT fibroblasts, Gli luciferase reporter luminescence | inhibition, % at 5 µM | actives 0.74% (n = 340,000);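 active means inhibition above about 55%, limit read from the data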;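 further: 0% = DMSO-treated cells and 100% = wells with medium but no cells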
COUP-TFII inh – blocks human COUP-TFII nuclear receptor. HEK293T NGFI-A luciferase reporter, luminescence. actives 0.7% (n = 370,000). AID 686940. inhibition, % at 8.6 µM;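 active means inhibition above a per-plate cutoff, mean inhibition of test wells between control levels plus 3 SD, cut at about 38% in these data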;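 further: cells cotransfected with COUP-TFII expression vector driving the NGFI-A reporter; 0% = median of COUP-TF2 test wells and 100% = reporter-only cells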
Target sequence (P24468 whole entry, looked up): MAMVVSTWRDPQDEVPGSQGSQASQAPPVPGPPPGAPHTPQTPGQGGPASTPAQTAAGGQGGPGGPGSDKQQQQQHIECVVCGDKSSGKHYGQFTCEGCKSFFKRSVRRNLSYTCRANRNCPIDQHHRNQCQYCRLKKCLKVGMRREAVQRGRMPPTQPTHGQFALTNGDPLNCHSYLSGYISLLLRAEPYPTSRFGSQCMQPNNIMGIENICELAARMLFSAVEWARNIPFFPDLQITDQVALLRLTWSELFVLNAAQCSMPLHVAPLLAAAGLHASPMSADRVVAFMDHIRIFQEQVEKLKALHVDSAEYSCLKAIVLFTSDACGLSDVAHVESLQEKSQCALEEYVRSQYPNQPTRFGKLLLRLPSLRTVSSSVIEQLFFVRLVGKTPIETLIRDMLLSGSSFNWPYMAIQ
NCOA3 inh – inhibits human SRC3 coactivator. Q9Y6Q9. inhibition, % at 3.6 µM. HEK293 GAL4-SRC3 luciferase reporter, luminescence. actives 0.17% (n = 360,000);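 active means inhibition above a per-campaign cutoff, the mean of all compounds plus 3 SD, cut at about 60% in these data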;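 further: 0% = DMSO-treated cells and 100% = gossypol-treated cells at 36 µM; higher means less SRC3-driven luciferase light from the GAL4 reporter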
SRC2 inh – inhibits human steroid receptor coactivator 2 | inhibition, % at 9 µM | actives 0.17% (n = 370,000) | HEK293 GAL4-SRC2 luciferase reporter, luminescence | AID 651957;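 active means inhibition above the mean inhibition of all tested compounds plus 3 SD, set per campaign, cut at about 52% in these data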;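 further: 0% = DMSO treated cells and 100% = cells given Gossypol at 36 µM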
NCOA1 inh – inhibitors of human steroid receptor coactivator 1 (SRC1). AID 588354. actives 0.12% (n = 360,000). HEK293 GAL4-SRC1 luciferase reporter, luminescence. inhibition, % at 3.6 µM;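 active means inhibition above the campaign mean plus 3 SD, with each screening campaign given its own cutoff, cut at about 60% in these data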;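 further: 0% = DMSO treated cells and 100% = gossypol at 36 µM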
Gli antag conf – confirmation of Gli-SUFU pathway antagonists | shares compounds with Gli-Sufu block | Sufu-KO-LIGHT cells, Gli luciferase reporter, luminescence | inhibition, % at 5 µM | actives 40% (n = 2,500) | AID 602428;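 active means mean inhibition at 5 µM reaching about 45%, limit read from the data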;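 further: plate controls were DMSO-treated cells for no effect and wells lacking cells for full effect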
Gli cytotox – cytotoxicity counter-screen for Gli-SUFU antagonists; cytotoxicity, % at 5 µM; shares compounds with Gli-Sufu block; Sufu-KO-LIGHT cells cytotoxicity, ATP luminescence; AID 651994; actives 32% (n = 2,500);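 active means mean cytotoxicity at 5 µM above about 25%, limit read from the data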;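 further: cells exposed to compound overnight for roughly 16 to 18 hours; plate controls were DMSO wells with cells for no effect and medium without cells for full effect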
Wnt3a counter – inhibits Wnt3a reporter, counter-screen for Gli-SUFU antagonists | Wnt-LIGHT cells, Wnt3a-driven luciferase reporter, luminescence | actives 20% (n = 2,500) | inhibition, % at 6.25 µM | shares compounds with Gli-Sufu block;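 active means mean inhibition above about 25%, limit read from the data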
VP16 Luc counter – inhibits VP16 reporter, flagging COUP-TFII antagonist hits | shares compounds with COUP-TFII inh | HEK293 Gal4-VP16 luciferase reporter, luminescence | inhibition, % at 8.5 µM | actives 25% (n = 2,500) | AID 687007; in the data active means inhibition above about 13%
NR2F2 inh conf – confirmation of human COUP-TFII (NR2F2) inhibitors; shares compounds with COUP-TFII inh; HEK293 NGFI-A luciferase reporter, luminescence; inhibition, % at 8.5 µM; actives 45% (n = 2,500); AID 687008;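 active means mean inhibition over three repeats above a set limit taken from the earlier primary screen, cut at about 38% in these data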;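 further: 100% = cells given the luciferase reporter alone without the COUP-TF2 vector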
* marks the source's active call; other numbers are inactive results; . = not tested or not shown. Hits are enriched below; roughly 1.2% of the tested compounds scored in any of these assays.

SMILES | LRH-1 inv ag | Gli-Sufu block | COUP-TFII inh | NCOA3 inh | SRC2 inh | NCOA1 inh | Gli antag conf | Gli cytotox | Wnt3a counter | VP16 Luc counter | NR2F2 inh conf
COc1cccc(NC(=O)CSCc2cc(=O)n3ccsc3n2)c1 | 6.9 | -8.6 | . | 8.0 | . | -3.7 | . | . | . | . | .
CN(C)S(=O)(=O)c1ccc2oc(SCC(=O)c3c(N)n(C4CC4)c(=O)[nH]c3=O)nc2c1 | 13.3 | -2.2 | -11.5 | 2.4 | 0.1 | 3.8 | . | . | . | . | .
Cc1cc(NC(=O)c2c(Br)c(C)nn2C)no1 | 0.6 | 50.2 | 3.5 | 6.7 | -16.0 | 5.8 | 9.2 | 22.9 | -7.7 | . | .
O=C(c1ccc(O)c(Br)c1)c1cc(Br)ccc1O | -20.9 | 4.0 | 3.1 | 11.9 | -1.4 | -8.7 | . | . | . | . | .
Cc1ccc(OCCN2CCN(c3ncnc4sc(C)c(C)c34)CC2)cc1 | 54.5 | 73.0* | 73.4* | 33.4 | 30.9 | 14.0 | 73.3* | 31.0* | 15.0 | -1.8 | 61.1*
Cc1ccc(C(=O)CN2C(=O)c3ccccc3S2(=O)=O)cc1 | 13.4 | 78.2* | 73.9* | 63.2* | 68.5* | 48.4 | 86.8* | 26.2* | 95.3* | 76.8* | 91.2*
O=C(COC(=O)c1cc(Cl)nc2ccccc12)c1ccc(Cl)cc1 | -11.7 | 52.7 | -3.2 | 16.5 | -8.6 | -11.9 | 9.9 | 22.6 | -16.5 | . | .
O=C(NC1CCC1)c1ccc(C#Cc2cccc(F)c2)nc1 | . | . | -38.1 | . | -114.0 | . | . | . | . | . | .
Cn1nc(C(C)(C)C)cc1C(=O)NCc1ccc2c(c1)OCO2 | 41.5 | 68.0* | 59.9* | 15.4 | 15.1 | 6.6 | 68.2* | 30.2* | 42.9* | -6.5 | 50.2*
COc1ccc(CN(C)C(=O)c2cccc(NC(=O)CC3SC(N4CCCCC4)=NC3=O)c2)c(OC)c1 (stereo not drawn) | 18.6 | 65.4* | 58.2* | 45.4 | 27.0 | 12.7 | 48.9* | 12.8 | -4.8 | 0.3 | 43.8*
Cc1nc2ncccn2c1-c1csc(Nc2ccccc2)n1 | -32.5 | 30.1 | -24.8 | 2.9 | -6.2 | 0.2 | . | . | . | . | .
COc1ccc(C(=O)CN2C(=O)c3ccccc3S2(=O)=O)cc1 | 35.1 | 88.3* | 90.9* | 60.6 | 80.7* | 58.1 | 93.4* | 38.3* | 101.7* | 51.9* | 76.7*
O=C(CCCN1C(=O)/C(=C\c2ccccc2)SC1=S)Nc1ccc(O)cc1 | 1.9 | 14.9 | 14.0 | 0.5 | 28.2 | -1.5 | . | . | . | . | .
O=C(CC(Cc1ccccc1)C(=O)O)Nc1cccc(C(F)(F)F)c1 (stereo not drawn) | 3.8 | 53.5 | -10.5 | -2.5 | -0.1 | 8.0 | 12.7 | 11.4 | -3.1 | . | .
Cc1cc(C)nc(SCC(=O)Nc2ccc(N3CCOCC3)c(Cl)c2)n1 | 59.2 | 53.3 | 41.9* | 8.0 | 7.8 | 8.3 | 45.1* | 21.0 | -24.0 | 17.8* | 40.1*
CC(/C=C1\SC(=O)N(CCCC(=O)O)C1=O)=C\c1ccccc1 | 20.1 | 60.2* | 91.5* | 42.1 | 92.7* | 26.5 | 72.8* | 11.9 | 100.4* | 91.7* | 100.2*
CC(=O)c1cn(CCOc2ccccc2C)c2ccccc12 | 25.1 | 64.6* | 60.9* | 28.4 | 19.5 | 18.8 | 56.3* | 24.7 | 29.6* | 0.0 | 53.8*
Cc1ccc(S(=O)(=O)Nc2ccccc2C(=O)Nc2nc(-c3ccc(F)cc3)cs2)cc1 | 52.6 | 77.2* | 66.4* | 58.2 | 36.6 | 35.6 | 78.7* | 35.1* | 77.5* | 0.1 | 37.3
Cn1c(=O)oc2cc(S(=O)(=O)Nc3ccccc3)ccc21 | -16.2 | -2.6 | -12.2 | 6.2 | 1.7 | -6.5 | . | . | . | . | .
Cc1cc(N2CCN(c3nc4ccccc4s3)CC2)n2ncnc2n1 | 43.5 | 71.2* | 67.7* | 19.3 | -13.9 | 15.8 | 66.1* | 38.5* | -18.8 | -6.8 | 71.3*
O=C(NCc1ccccc1)c1cc(C2CCCN(C(=O)C3CC3)C2)on1 (stereo not drawn) | -27.4 | . | -25.6 | -28.7 | 15.1 | -37.6 | . | . | . | . | .
Cc1c(C(C)C)c(=O)n(-c2ccc(S(=O)(=O)NCc3ccccc3)cc2)n1C | 43.3 | 71.4* | 63.3* | -4.6 | 14.0 | 24.6 | 63.0* | 23.5 | 5.6 | 7.7 | 53.2*
CCOC(=O)C1CSCCS(=O)(=O)N1Cc1ccc(F)cc1 (stereo not drawn) | . | . | -4.0 | . | 16.1 | . | . | . | . | . | .
COc1ccc(/C=N/OCC(=O)NC(c2ccccc2)c2ccccc2)cc1OC | 57.0 | 53.6 | 61.2* | 15.2 | 12.4 | 14.9 | 53.4* | 31.0* | 35.0* | -5.6 | 62.3*
O=C(Nc1ccc(Br)cc1)c1ccc(F)c(S(=O)(=O)NCc2cccs2)c1 | 35.2 | 51.3 | 71.7* | 20.1 | 14.4 | 10.7 | 51.9* | 43.4* | 0.6 | -2.0 | 55.8*
SMILES | LRH-1 inv ag | Gli-Sufu block | COUP-TFII inh | NCOA3 inh | SRC2 inh | NCOA1 inh | Gli antag conf | Gli cytotox | Wnt3a counter | VP16 Luc counter | NR2F2 inh conf
Cc1ccc(-c2c[n+]3c(n2-c2ccccc2)CCC3)cc1 | 29.4 | 80.1* | 60.5* | 31.5 | 30.1 | 31.1 | 82.8* | 34.4* | 36.3* | -1.9 | 34.0
COc1cc(CSc2nnnn2-c2ccc(C)cc2)cc(OC)c1OC | 49.3 | 69.2* | 68.5* | 23.1 | 14.4 | 15.6 | 68.1* | 27.3* | 40.3* | 0.3 | 53.9*
O=S1(=O)N[C@@H](Cc2ccccc2)COc2cccc(NCCCN3CCOCC3)c21 | . | . | 19.9 | . | 10.3 | . | . | . | . | . | .
CCOc1ccc(-n2c(-c3ccccc3)c[n+]3c2CCCCC3)cc1 | 63.4 | 86.2* | 66.9* | 37.4 | 20.5 | 21.4 | 90.0* | 25.4* | 40.0* | 8.3 | 48.7*
COc1ccc(F)cc1CSc1nnnn1-c1ccc(O)cc1 | 21.1 | -16.0 | 2.9 | 17.4 | 12.2 | 8.5 | . | . | . | . | .
C/C(=N\NC(=O)C(=O)Nc1ccc(C)cc1)c1ccncc1 | -4.5 | 4.4 | -4.7 | 9.0 | -2.2 | 2.5 | . | . | . | . | .
O=C(c1cc(COc2cccc3cnccc23)on1)N1CCCC(CCCO)C1 (stereo not drawn) | 47.7 | 79.7* | 70.6* | 13.2 | 14.5 | 24.0 | 74.5* | 28.9* | 4.0 | 11.5 | 76.4*
CCc1cccc(CC)c1NC(=S)/C(=C(\[O-])c1ccc(Cl)s1)[n+]1ccccc1 | -2.9 | 53.0 | -4.0 | 14.6 | -1.5 | -6.5 | 25.3 | 17.9 | -4.2 | . | .
Cc1ccc2[nH]c3c(N4CCc5ccccc5C4)ncnc3c2c1 | -22.5 | 72.7* | 60.1* | -6.0 | -8.4 | -11.6 | 77.2* | 38.3* | -22.1 | -39.1 | 50.2*
COc1ccc(OCC(=O)Nc2ccc3c(c2)nc(CCN2CCN(C)CC2)n3C)cc1 | -5.3 | 50.7 | -2.9 | 6.9 | 7.2 | -3.2 | 16.4 | 0.2 | -9.6 | . | .
CN1/C(=C/c2cccc[n+]2CCO)Sc2ccccc21 | -5.3 | 13.3 | 10.6 | -5.0 | -38.8 | 7.2 | . | . | . | . | .
COC(=O)[C@]12C[C@H](CC(=O)N3CCCCC3)C(=O)N(Cc3ccccc3)C1=C[C@H](C(C)C)O[C@@H]2C1CC1 | . | . | -3.8 | . | -7.2 | . | . | . | . | . | .

Screening data: PubChem, several laboratories
